# HCV inh: blocks hepatitis C virus | Huh7.5.1 HCVcc-Cre infection, luciferase reporter, 44 h | Potency, µM (highest dose often 41.8 µM), actives largely listed as inhibitors | 3.4% of 340,000 active | AID 651820; active = well fitted inhibition curve with a large enough effect; inconclusive = small, poorly fitted or top-dose-only effect, or another doubt; inactive = no such curve, though single readings can be large or run the other way
#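 Whole-lifecycle infectious HCVcc-Cre system; cells 1,000/well, compound then virus (~0.5 moi) added 4 h after plating, 44 h culture. Luciferase read 15 sec following 15 min substrate incubation, room temp.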
# FMDV antiviral: antivirals against foot and mouth disease virus; FMDV antiviral cell-based qHTS; Potency, µM (series often up to 57.9 µM), most hits filed as inhibitors; 1.2% of 410,000 active; AID 1159524; calls by dose curve; tested in HEK293T cells; also: read-out not given here; nearly all actives have a fitted effect of over 45% in size
# VACV mCherry inh: inhibitors of vaccinia virus infection (mCherry reporter signal); Vaccinia virus mCherry reporter infection, fluorescence; Potency, µM (top dose mostly 36.5 µM), hits mostly inhibitors; 0.63% of 310,000 active; calls by dose curve; tested in A549 cells; also: nearly all actives have a fitted effect of over 35% in size
# Vaccinia Venus: vaccinia inhibition (Venus reporter); Vaccinia virus Venus reporter expression, fluorescence; Potency, µM (doses to about 36.5 µM), hits mostly inhibitors; 0.46% of 330,000 active; AID 720580; calls by dose curve; tested in A549 cells; also: nearly all actives have a fitted effect of over 30% in size
# HCMV antiviral: blocks human cytomegalovirus replication | activity change, negative = inhibition, % at 57.5 µM | HFF cells, HCMV-luciferase reporter, 72 h; hits give low values | 4.5% of 410,000 active; in the data active = activity change below about -60%; inconclusive = no clear call, values can overlap the other calls; inactive = above about -39%
#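 Luciferase read-out from HCMV-luciferase-infected HFFs (MOI 1 PFU/cell) 72 h post infection at 37C; compounds added after 16 h cell attachment; activity normalized between buffer-only basal and Salinomycin (10uM) inhibitor controls.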
# Numbers stand for hits; 0 = inactive; ? = inconclusive; - = no result given; [ ] = dose if it differs, or a comment. Most compounds without a hit are left out; they make up all but 7.3% or so of the library.
SMILES,HCV inh,FMDV antiviral,VACV mCherry inh,Vaccinia Venus,HCMV antiviral
COc1ccc(OC)c(CCNC(=O)CCCn2c(=O)c3cccn3c3ccccc32)c1,-,0,0,0,?
CN(Cc1ccon1)Cc1cn(C)nc1-c1ccc2c(c1)OCCO2,0,0,0,0,0
COc1ccc2[nH]c3c(c2c1)CCN1C(=O)C(CC(=O)NC/C=C(\C)CCC=C(C)C)C[C@H](C(=O)N(C(C)C)C(C)C)[C@@]31C (some centres not stated),6.3µM,0,0,?,-103
COc1ccc2c3n([n+]([O-])c2c1)C(C)CN=C3c1ccc(C)cc1 (configuration not stated),-,-,-,-,0
c1cc2c(cn1)cnc1cscc12,0,0,-,-,-63
COP(=O)(OC)c1ccc(NCc2cc(O)ccc2O)cc1,0,0,0,0,?
Cc1ccc(C2=N/C(=C\c3cccs3)C(=O)N2Nc2ccccc2)cc1,?,0,-,0,0
COc1c(Cl)cc(Cl)cc1/C=N/NC(=O)c1nnn(-c2nonc2N)c1CN1CCC(C)CC1,?,0,0,0,0
CCCCCCCCCCCCCCCC(C)C1=NCCN1 (configuration not stated),-,-,0,0,-
Cn1c(C(=O)Nc2cccc(Cl)c2)cc2c(=O)n(C)c3ccccc3c21,-,?,0,0,0
CCN1CCN(CCCNC(=O)c2ccc3c(Cl)c4c(nc3c2)CCCC4)CC1,?,0,?,13µM,-83
COC(=O)C1=C(c2ccc3ccccc3c2)C[C@@H]2CC[C@H]1N2C(=O)N1CCC(O)CC1,0,?,0,0,-
CCCN1C(=O)C[C@H](S(=O)(=O)c2ccccc2)[C@H]1c1ccccc1OC,-,-,-,-,0
CCOc1ccc(-c2nonc2NC(=O)c2oc3cc(Br)ccc3c2C)cc1,-,0,?,?,?
CC(C)c1ccc(Nc2c(-c3ccccn3)nc3ccccn23)cc1,-,?,11µM,?,-87
Cc1ccc(S(=O)(=O)C(NC(=O)c2ccccc2)=C(Cl)Cl)cc1,?,13µM,?,?,-74
COc1cc(/C=C/C(=O)OCC(=O)N2CCC(Cc3ccccc3)CC2)ccc1O,?,31.6µM,0,0,0
Cc1ccc(NC(=O)/C=C/c2ccco2)nc1,0,0,?,?,-63
COc1cc(/C=C2\SC(=S)N(CCC(=O)NC3CCCC3)C2=O)cc(OC)c1OC,?,?,0,0,0
CC(=O)c1ccc(Oc2nc(-c3cccnc3)nc3ccccc23)cc1,11.2µM,0,0,0,0
O=C(CN1CCOCC1)N1CCN(c2nnc(-c3ccccc3)c3ccccc23)CC1,0,0,0,0,0
C(=C\c1nc2ccccc2o1)/c1ccc2c(c1)OCO2,-,-,0,0,-
O=C(/C(=C/O)N=Nc1ccc(Cl)cc1)c1ccncc1,?,32µM,-,?,0
Cc1cc(/N=C/C=C2\N(C)c3ccccc3C2(C)C)n(CCC#N)n1,11µM,-,0,?,?
CC(C)c1cc(C(=O)Nc2cc(Br)ccc2O)no1,0,-,0,0,0
SMILES,HCV inh,FMDV antiviral,VACV mCherry inh,Vaccinia Venus,HCMV antiviral
CC(=O)Nc1cccc(NC(=O)Cc2csc(COc3cccc(C)c3)n2)c1,-,0,0,0,0
CCC(C)Sc1ccc(-c2nc3ccc(C)cn3c2NC2CCCCC2)cc1 (configuration not stated),0,0,8.91µM,?,-
COc1ccc(CN2CCN(C(=O)c3ccc(S(=O)(=O)N4CCCCCC4)cc3)CC2)cc1F,?,14µM,?,0,-77
Cc1ccc2nc(-c3ccccn3)c(Nc3ccc(F)cc3)n2c1,-,?,?,?,-94
Cc1ccc2c(c1)c1ncnc(N3CCN(c4ccccc4)CC3)c1n2C,0,20µM,-,0,0
CCN(Cc1ccc(O)cc1)CC1CCCN(CCc2cccc(F)c2)C1 (configuration not stated),8.91µM,0,-,-,0
COc1ccc2c(c1)OC(C)CN(CCNC(=O)c1ccc(-n3cccn3)cc1)C2 (configuration not stated),-,0,0,0,-
OCCCc1cn(-c2ccccc2)c2ccccc12,10µM,0,0,0,0
CS(=O)(=O)N1CCCc2cc(C(=O)Nc3cccc(C(F)(F)F)c3)ccc21,-,25µM,0[7.34 µM],0[7.34 µM],?
COc1ccc(CCNC(=O)N2c3ccccc3Sc3ccccc32)cc1,10µM,18µM,?,?,?
O=C(Cn1c(=O)n(-c2ccc(Cl)cc2)c(=O)c2c3c(sc21)CCCCC3)Nc1cccc(Cl)c1,-,?,0,0,0
CN1CCN(Cc2cccc(Oc3ccccc3)c2)CC1,0,-,0,0,0
NC(=O)CCN1CCN(CCOC2Cc3cc(Cl)ccc3Sc3ccccc32)CC1 (configuration not stated),11.2µM,0,0,?,?
C#CCOCCOCCOCCNc1nc(N2CCN(C(=O)CCCCCCCCCCNC(=O)Cn3cc(CCCCCN)nn3)CC2)nc(N2CCN(C(=O)CCCCCCCCCCNC(=O)[C@H]([C@@H](C)CC)n3cc(CCCCCN)nn3)CC2)n1,?,?,?,10µM,-
Cc1noc(/C=C/c2cccs2)c1S(=O)(=O)N1CCC(C(=O)NCCCN2CCC(C)CC2)CC1,11µM,0,-,-,0
O=C(NCCSCc1ccco1)c1ccc(CN2CCOCC2)cc1,0,-,0,0,0
O=S(=O)(O)c1cc(Cl)cc(N=Nc2ccc(O)cc2O)c1O,0,?,0,0,0
O=C(c1cccc([N+](=O)[O-])c1)N1c2nc(-c3ccco3)nn2C2(CCCCC2)[C@@H]2CCCC[C@@H]21,-,0,0,0,-76.9
O=S(=O)(c1ccc(-c2ccccc2)cc1)N1CCCCC1,?,0,0,0,0
Fc1ccc(Nc2ncnc3c2nc2n3CCCCC2)c(F)c1,-,0,0,0,0
CCOc1ccc(NC(=O)C2CC(=O)NC(=Nc3ccc(Cl)c(Cl)c3)S2)cc1 (configuration not stated),-,0,0,0,0
O=C(c1ccc(Br)o1)N1CCN(c2ccc3nnc(-c4ccccc4)n3n2)CC1,0,?,0,0,-72.3
CC(C)(C)c1ccc(CC(=O)N2CCC2(C)C(=O)Nc2ccc3[nH]ncc3c2)cc1 (configuration not stated),-,0,?,0,-86
COc1cc(OC)c(CN2CCCN(C)CC2)cc1Br,7.08µM,0,0,0,0
C=CCN(CC=C)C(=O)c1cc2ccccc2c(=O)o1,0,0,0,0,-63
CCOC(=O)c1cccc(NC(=O)c2cc3c(Cl)nc4ccc(C)cc4c3s2)c1,-,0,0,0,0
Cc1cc(Sc2ncnc(N)c2[N+](=O)[O-])ncn1,?,20µM,0,0,-
CN(C)S(=O)(=O)c1cccc(NC(=O)c2ccccc2OCc2ccc(F)cc2)c1,6.3µM,0,0,0,0

# Screening results from PubChem.
